ELG1 repair inh – qHTS screen for small molecules that inhibit ELG1-dependent DNA repair in human embryonic kidney (HEK293T) cells expressing luciferase-tagged ELG1; HEK293T ELG1-luciferase reporter, luminescence, 16 h; DNA damage induced by 5-fluorouridine; 2.3% of 330,000 active; Potency, µM (doses to about 46.1 µM), for inactives: top-dose activity change, negative = inhibition, hits mostly inhibitors; AID 504467, 2011; also: potency is read from the fitted curve at half-maximal effect; nearly all actives have a fitted effect of over 55% in size
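HEK293T cells expressing luciferase-tagged ELG1 (2,000/well) received 5-Fluorouridine plus compound or DMSO for 16 hr at 37 °C. Luciferase was read by ONE-Glo luminescence after 30 min at room temperature.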
HT1080NT lethal – qHTS for induction of synthetic lethality in tumor cells producing 2HG: qHTS for the HT-1080-NT fibrosarcoma cell line | HT-1080-NT fibrosarcoma viability, CellTiter-Glo ATP luminescence, 48 h | Potency, µM (highest dose often 46.1 µM), for the others: at the highest dose activity, negative = less viability, most hits filed as cytotoxic | 1.6% of 360,000 active;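 also: NT is the 2HG producing partner of a matched IDH1 knockdown line; potency is read from the fitted curve at half-maximal effect; 0% = DMSO-treated cells and -100% = media-only wells without cells; nearly all actives have a fitted effect of over 55% in size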
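HT-1080-NT; 750 cells/well; 5% FBS RPMI; 48 h compound, 37 degrees C; CellTiter-Glo luminescence; curve fitting and curve-class assignment.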
HT1080 IDH1KD tx – qHTS for induction of synthetic lethality in tumor cells producing 2HG: qHTS for the HT-1080-IDH1KD cell line. HT-1080 IDH1 knockdown viability, ATP luminescence, 48 h. Potency, µM (titrated, usually from 46.1 µM), for inactives: at the highest dose activity, negative = toxicity, most hits filed as cytotoxic. 2% of 360,000 active. AID 686971, 2013;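 also: potency is read from the fitted curve at half-maximal effect; 0% = DMSO wells and -100% = cell-free medium wells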
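Using the IDH1-knockdown HT-1080 line run in the same batch and compound series as the NT line, viability after 48 h at 37 °C was determined by CellTiter-Glo luminescence and expressed as % activity.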
DT40 TDP1 CPT – qHTS for Inhibitors of human tyrosyl-DNA phosphodiesterase 1 (TDP1): qHTS in cells in presence of CPT; 12% of 420,000 active; Potency, µM (titrated, usually from 46.2 µM), for inactives: at the top dose activity change, negative = growth inhibition, usual class: inhibitors; chicken DT40 Tdp1-/-;hTDP1 cells + 20 nM CPT, ATP luminescence, 48 h; AID 686979, 2013; also: potency is read from the fitted curve at half-maximal effect; nearly all actives have a fitted effect of over 55% in size
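Chicken DT40 Tdp1-/- cells stably complemented with human TDP1 were seeded at 400 cells/well in medium containing 20 nM camptothecin, exposed to pin-transferred compounds, and grown at 37 °C for at least 48 hr. Viability was read as ATP luminescence.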
TDP1 cell noCPT – qHTS for Inhibitors of human tyrosyl-DNA phosphodiesterase 1 (TDP1): qHTS in cells in absence of CPT; DT40 Tdp1-/- hTDP1 cells, no CPT, ATP luminescence, 48 h; 15% of 420,000 active; AID 686978, 2013; Potency, µM (titrated, usually from 46.2 µM), without a hit: at the top dose activity change, negative = growth inhibition, usual class: inhibitors; also: potency is read from the fitted curve at half-maximal effect; nearly all actives have a fitted effect of over 55% in size
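No-CPT arm: Tdp1-/-;hTDP1 DT40 cells (400/well) plus compounds, incubated ≥48 hr at 37 °C. Readout CellTiter-Glo luminescence.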
IL1B secr inh – qHTS for Inhibitors of Inflammasome Signaling: IL-1-beta AlphaLISA Primary Screen. THP-1 LPS/ATP IL-1B secretion, AlphaLISA, 16 h; active compounds read low. 4.7% of 360,000 active. activity change, % at 57.5 µM; in the data active = activity change below about -50%; inconclusive = mostly about -30% to -49%
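Secreted IL-1B measured by AlphaLISA bead assay after 16 h compound exposure of THP-1 cells; compounds (final up to 57.5 uM) added 1 h before LPS (250 ng/mL) and ATP (1.25 mM) stimulation; lower signal means less secretion.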
* marks the source's active call; other numbers are inactive results; ? = inconclusive; . = no result shown; ! = repeats disagree; [ ] = dose if it differs, or a comment. A selection: hits, their analogues and other compounds. The true share with any hit is near 19%. Unless noted, calls follow the shape of the dose curve; as a rule, active = well fitted curve in the direction sought with a large enough effect; inconclusive = small, poorly fitted or top-dose-only effect, or another doubt; inactive = no such curve, though single readings can be large; an effect the other way counts as inactive or inconclusive. Unless noted, % is scaled to controls: 0 for no effect and ±100 for the full control effect.

SMILES	ELG1 repair inh	HT1080NT lethal	HT1080 IDH1KD tx	DT40 TDP1 CPT	TDP1 cell noCPT	IL1B secr inh
CCOc1c(Cl)cc(CNC(C)C(O)c2ccccc2)cc1OC (centres undefined)	-5.7%	8.4%	-0.1%	-12.1%	-12.4%	-5.7
CCN1C(=O)NC(=O)/C(=C\c2cn(CC(=O)O)c3ccccc23)C1=O	10.7%	.	.	.	.	.
CCCCC/C=C\C/C=C\CCCCCCCC(=O)NCCO	.	.	.	2.7%[4.12 µM]	-2.3%[4.12 µM]	.
COc1ccc(CCNc2nc3ccc(Cl)cc3n3cnnc23)cc1OC	.	.	.	18.4µM*	16.4µM*	.
Oc1cc(O)c2c(c1)OC(c1cc(O)c(O)c(O)c1)C(O)C2 (centres undefined)	.	.	.	3.26µM*	?	.
CCOC(=O)c1cccc(NC(=O)c2c(O)[nH]c(=O)[nH]c2=O)c1	.	-7.2%	-1.5%	0.4%	-7.0%	-4.1
O=C(Nc1ccccc1)N(Cc1ccc2c(c1)OCO2)C1CCN(Cc2ccccc2)CC1	.	.	.	?	14.6µM*	.
O=C1NC(=O)N(Cc2ccccc2)C(=O)/C1=C\c1ccco1	12.4%	-25.1%	-14.4%	20.6µM*	13µM*	-6.1
O=C1c2ccccc2-c2cccc3cccc1c23	.	16.8%	0.6%	20.6µM*!	18.4µM*!	-17.0
CCC1(O)C(=O)OCc2c1cc1n(c2=O)Cc2cc3c(N)cccc3nc2-1 (centres undefined)	.	1.64µM*	0.651µM*	0.206µM*	0.0517µM*	-96.7*
CC1CN1P(=S)(c1ccccc1)N1CC1C (centres undefined)	.	0.0%	0.2%	-28.7%	-9.1%	9.1
CCC(OC(C)=O)C(CC(C)NC)(c1ccccc1)c1ccccc1 (centres undefined)	.	.	.	21.9µM*	24.6µM*	.
COc1ccc(-n2c(/C=C\c3ccccc3F)nc3ccccc3c2=O)c(OC)c1	.	.	.	14.6µM*	23.1µM*	.
NC[C@H](CS(=O)(=O)O)c1ccc(Cl)cc1	.	.	.	22.4%	-1.2%	.
C[C@]12CCC3C(CC[C@H]4C[C@H](O)CC[C@]34C)C1[C@@H](O)C[C@@H]2O (some centres undefined)	10.0%	4.2%	11.4%	-14.2%	-25.3%	3.5
O=c1c2ccccc2nc(/C=C/c2ccc(O)c(O)c2)n1-c1ccccc1	?	-18.8%	-20.9%	?	25.9µM*	-16.4
COc1cc2c(cc1O)C[C@H]1c3c(cc(O)c(OC)c3-2)CCN1C	?	22.3%	2.2%	-2.5%	-2.3%	0.2
Cc1cc(C)c(NC(=O)C2CC3CCC2C3)c(C)c1 (centres undefined)	?	6.3%	4.8%	4.1%	?	18.6
CCOc1c(P(=S)(N(C)C)N(C)C)c(C)nn1-c1ccccc1	13.7%	15.0%	9.8%	-20.6%	-16.7%	-5.3
C=CCN1CC[C@@]23c4c5ccc(O)c4O[C@H]2/C(=N\N=C2/CC[C@@]4(O)[C@H]6Cc7ccc(O)c8c7[C@@]4(CCN6CC=C)[C@@H]2O8)CC[C@]3(O)[C@@H]1C5	.	.	.	?	29.9µM*	.
Cc1cccc(-n2c(/C=C/c3ccc([N+](=O)[O-])o3)nc3ccccc3c2=O)c1	?	5.2%	?	3.26µM*	4.61µM*	-104.0*
CC(=O)N1Cc2cnnn2-c2ccccc2C1C#N (centres undefined)	.	16.4%	12.4%	-1.0%	4.4%	4.9
O=c1[nH]c(CN2CC=C(c3ccccc3)CC2)nc2scc(-c3ccccc3)c12	?	0.0%	-3.7%	?	?	41.3
CN1CN(c2ccccc2)C2(CCN(CCCSc3ccccc3NC(=O)/C=C/c3ccccc3)CC2)C1=O	.	?	?	?	?	-71.3*
CCOC(=O)[C@]12Cc3cc(OC)ccc3[C@H]1N(C(C)C)C(=O)c1cc(OC)ccc12	.	20.6µM*	20.6µM*	20.6µM*	18.4µM*	-116.6*
SMILES	ELG1 repair inh	HT1080NT lethal	HT1080 IDH1KD tx	DT40 TDP1 CPT	TDP1 cell noCPT	IL1B secr inh
CCOc1ccc(N2C(=O)/C(=C\c3cccs3)C(=O)NC2=S)cc1	?	?	-16.9%	?	?	-99.1*
NC[C@H](CP(=O)(O)O)c1ccc(Cl)cc1	.	.	.	19.2%	1.1%	.
Cc1ccc(NC(=O)Cn2cc(C(=O)c3ccccc3)c3ccccc32)cc1	.	.	.	-91.6%	?	.
O=C(c1cc(S(=O)(=O)N2CCC3(CC2)OCCO3)ccc1F)N1CCC2(CC1)OCCO2	-7.1%	-6.8%	2.8%	-4.9%	-14.6%	-11.2
COc1ccc(C=C(C#N)c2ccc(OC)cc2)cc1	.	-0.6%	-11.4%	?	?	-57.5*
CC(C)c1ccc(C2NCc3ccccc3-n3cccc32)cc1 (centres undefined)	-13.5%	-13.2%	0.0%	?	20.6µM*	-9.5
Oc1ccc2c3c1OC1C(O)CC[C@]4(O)C(C2)N(CC2CCC2)CC[C@]314 (some centres undefined)	.	.	.	7.3%	0.1%	.
CC(=O)O[C@H]1CC[C@@]2(C)C(=CC(=O)C3C2CC[C@@]2(C)C3C[C@H](OC(C)=O)[C@@H]2OC(C)=O)C1 (some centres undefined)	27.1%	-0.7%	3.8%	?	?	12.3
O=[N+]([O-])c1cc(Cl)c(O)c(-[n+]2c(-c3ccccc3)cc(-c3ccccc3)cc2-c2ccccc2)c1	?	?	?	13µM*	8.2µM*	-5.3
CN(C)C(=O)Oc1ccc2nnc3ccnn3c2c1	-2.2%	1.2%	0.4%	-5.4%	?	12.3
CC(C)c1ccc(CNC(=O)c2ccc(N3CCCC3)c(NC(=O)NCc3ccccc3)c2)cc1	.	.	.	14.6µM*	23.1µM*	.
